PubChem BioAssay
This is one part of the list. The source made the active and inactive calls.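 Rule for the calls, unless noted: active = mean inhibition above about 50% in the one-dose retest (limit read from the data); inactive = the rest.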

Columns and labels:
[1] = molecular target: Sentrin-specific protease 8 (Homo sapiens) (UniProt Q96LD8); experiment: human SENP8 peptidase blockers, hit retest – biochemical, luminescence, single concentration, confirmation (AID 488912;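 active = mean inhibition across replicates above about 50%, limit read from the data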); details: Recombinant SENP8, Z-RLRGG-aminoluciferin luminescence, 60 min; at 12.5 µM; stronger effect = higher value
[2] = molecular target: Sentrin-specific protease 6 (Homo sapiens) (UniProt Q9GZR1); experiment: inhibition of human SENP6 catalytic domain – biochemical, luminescence, single concentration, confirmation (AID 488915); details: recombinant SENP6, Z-RLRGG-aminoluciferin luminescence; at 12.5 µM; stronger effect = higher value
[3] = molecular target: Sentrin-specific protease 7 (Homo sapiens) (UniProt Q9BQF6); experiment: human SENP7 peptidase blockers, hit retest – biochemical, luminescence, single concentration, confirmation (AID 488917); details: recombinant SENP7, Z-RLRGG-aminoluciferin luminescence, 40 min; at 12.5 µM; stronger effect = higher value
Caspase-3 (Homo sapiens) = Caspase-3 (Homo sapiens) (UniProt P42574); experiment: human caspase-3 activity blockade, out-of-family – biochemical, single concentration, selectivity assay for SENP inhibitor project, confirmation (AID 488918;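 active = mean inhibition above about 50%, limit read from the data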;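 note: plate controls were enzyme with DMSO for no effect and wells without caspase-3 for full effect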); details: purified caspase-3, Z-DEVD-aminoluciferin luminescence, 60 min; at 12.5 µM; stronger effect = higher value
[4] = Ultra-Glo luciferase signal interference – biochemical, single concentration, SENP8 reaction pre-completed, artefact control for SENP inhibitor project, confirmation (AID 488919;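 active = mean inhibition above about 50% when retested at one dose, limit read from the data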;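 note: plate controls were DMSO wells with completed reaction for no effect and substrate without enzyme for full effect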); details: Pre-incubated SENP8/Z-RLRGG-aminoluciferin, luciferase luminescence interference; at 12.5 µM; stronger effect = higher value

Chain of Caspase-3 (Homo sapiens) (P42574 28-227 limits assumed): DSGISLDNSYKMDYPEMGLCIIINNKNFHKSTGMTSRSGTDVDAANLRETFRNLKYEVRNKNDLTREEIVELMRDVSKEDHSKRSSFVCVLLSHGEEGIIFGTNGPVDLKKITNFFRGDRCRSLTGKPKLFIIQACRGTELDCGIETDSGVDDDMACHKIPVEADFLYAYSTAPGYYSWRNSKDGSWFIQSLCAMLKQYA
Chain of Sentrin-specific protease 7 (Homo sapiens) (Q9BQF6 706-1050 limits assumed): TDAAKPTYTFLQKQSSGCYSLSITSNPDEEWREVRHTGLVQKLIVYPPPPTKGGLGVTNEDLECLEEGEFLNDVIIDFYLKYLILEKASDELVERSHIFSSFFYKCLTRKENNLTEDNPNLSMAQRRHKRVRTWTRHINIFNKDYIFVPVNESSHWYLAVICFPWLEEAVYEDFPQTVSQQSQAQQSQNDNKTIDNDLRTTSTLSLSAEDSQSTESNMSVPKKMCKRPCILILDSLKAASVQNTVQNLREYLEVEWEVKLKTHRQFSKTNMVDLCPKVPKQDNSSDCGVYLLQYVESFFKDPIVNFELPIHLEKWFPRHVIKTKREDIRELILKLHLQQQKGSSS
Chain of Sentrin-specific protease 6 (Homo sapiens) (Q9GZR1 628-1112 limits assumed): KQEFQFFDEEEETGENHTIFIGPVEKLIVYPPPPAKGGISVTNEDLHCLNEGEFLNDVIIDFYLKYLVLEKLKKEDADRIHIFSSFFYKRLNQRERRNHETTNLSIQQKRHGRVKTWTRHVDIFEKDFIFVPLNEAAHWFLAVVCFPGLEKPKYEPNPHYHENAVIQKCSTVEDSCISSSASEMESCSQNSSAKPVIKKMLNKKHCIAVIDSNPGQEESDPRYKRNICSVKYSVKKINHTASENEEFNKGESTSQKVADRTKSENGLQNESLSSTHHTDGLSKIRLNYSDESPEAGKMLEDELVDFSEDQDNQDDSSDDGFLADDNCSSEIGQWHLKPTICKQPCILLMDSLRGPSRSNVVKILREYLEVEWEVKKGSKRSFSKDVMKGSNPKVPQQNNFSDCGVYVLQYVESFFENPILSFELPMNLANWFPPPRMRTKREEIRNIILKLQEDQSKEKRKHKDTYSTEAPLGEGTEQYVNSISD
Chain of Sentrin-specific protease 8 (Homo sapiens) (Q96LD8 whole entry, looked up, the tested form may be a part): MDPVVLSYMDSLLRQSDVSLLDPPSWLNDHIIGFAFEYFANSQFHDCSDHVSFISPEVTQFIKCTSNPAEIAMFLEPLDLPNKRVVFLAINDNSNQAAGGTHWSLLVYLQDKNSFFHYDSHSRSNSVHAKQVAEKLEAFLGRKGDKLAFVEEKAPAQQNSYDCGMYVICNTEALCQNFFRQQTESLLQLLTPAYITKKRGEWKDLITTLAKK

SMILES | inhibition [1] | inhibition [2] | inhibition [3] | inhibition (Caspase-3 (Homo sapiens)) | inhibition [4]
Cc1[nH]n(C(N)=S)c(=O)c1N=Nc1ccc(Cl)cc1Cl | 81.4% (active) | 89.8% (active) | 93.3% (active) | 85.3% (active) | 38.9% (inactive)
COc1ccc(/C=C2/SC(=O)N(CCCCCC(=O)Nc3ccccc3C(=O)O)C2=S)cc1 | -4.2% (inactive) | 0.2% (inactive) | 2.7% (inactive) | -3.8% (inactive) | 8.6% (inactive)
COCn1c(COc2ccccc2)nc2ccccc21 | 39.7% (inactive) | 39.5% (inactive) | 76.4% (active) | 74.2% (active) | 56% (active)
Brc1ccc2nc(N3CCCC3)sc2c1 | 83.5% (active) | 95.8% (active) | 102% (active) | 81.3% (active) | 38.6% (inactive)
O=c1c2ccccc2ncn1/N=C/c1ccccc1 | 2.5% (inactive) | 80.2% (active) | 97% (active) | 86.6% (active) | 69% (active)
COc1ccc(NC(=O)Nc2cccc3cccnc23)cc1 | 86.4% (active) | 85.6% (active) | 97.2% (active) | 70.7% (active) | 78.5% (active)
CC(C)Cc1cc(C(=O)Nc2cc(Br)ccc2O)no1 | 6% (inactive) | 21.4% (inactive) | 28.9% (inactive) | 15.4% (inactive) | 7.1% (inactive)
CCCCOc1ccc(-c2nnc(-c3ccco3)o2)cc1 | 37.7% (inactive) | 44.6% (inactive) | 41.1% (inactive) | 12.6% (inactive) | 2% (inactive)
CC(=O)Oc1ccc2c(=O)oc(-c3ccc([N+](=O)[O-])cc3)nc2c1 | -6.1% (inactive) | -1.5% (inactive) | -2.9% (inactive) | -2.9% (inactive) | -4.7% (inactive)
CC(=O)N1C(=O)/C(=C2\SC(=S)N(NC(=O)c3ccc(O)cc3)C2=O)c2ccccc21 | 25.6% (inactive) | 79.1% (active) | 25.2% (inactive) | 10.3% (inactive) | 3.7% (inactive)
Cc1cccc(NS(=O)(=O)c2cccc(C(=O)NNC(=O)c3ccccc3O)c2)c1 | 26.9% (inactive) | 54.5% (active) | 75.5% (active) | 56.8% (active) | 49.9% (inactive)
Cc1ccn2cc(-c3nonc3C)cc2c1 | 47.6% (inactive) | 77% (active) | 95.7% (active) | 73.7% (active) | 33% (inactive)
Clc1ccc(Nc2ccc3ccccc3n2)cc1 | 87.7% (active) | 88.2% (active) | 97.8% (active) | 48.8% (inactive) | 71.2% (active)
Cc1cc(NC(=O)Nc2ccccc2[N+](=O)[O-])no1 | 46% (inactive) | 40.1% (inactive) | 77.2% (active) | 70.8% (active) | 41.3% (inactive)
Brc1ccc(-c2nnc(-c3ccccc3)o2)o1 | 25.1% (inactive) | 50.8% (active) | 80.1% (active) | 62.9% (active) | 19.1% (inactive)
O=C1/C(=C/c2cccs2)CCc2ccccc21 | 98.3% (active) | 99.1% (active) | 101% (active) | 95.8% (active) | 97.6% (active)
CCC(=O)NC(Nc1cc(C)ccn1)(C(F)(F)F)C(F)(F)F | -4.5% (inactive) | -2.4% (inactive) | -0.5% (inactive) | 8.4% (inactive) | 4.2% (inactive)
CCn1nccc1C(=O)Nc1ccc(Cl)c(Cl)c1 | 61.1% (active) | 57.7% (active) | 80.6% (active) | 35.5% (inactive) | 66.5% (active)
CC(=O)Nc1ccc(/C=N/NC(=O)c2cccs2)cc1 | 31.2% (inactive) | 34% (inactive) | 78.5% (active) | 82.4% (active) | 58.1% (active)
c1ccc(-c2noc(-c3cccs3)n2)nc1 | 90% (active) | 91.3% (active) | 98.9% (active) | 95.4% (active) | 90.1% (active)
Nc1[nH][nH]c(=O)c1N=Nc1ccc2c(c1)OCO2 | 41.3% (inactive) | 39.2% (inactive) | 67.3% (active) | 74% (active) | 12% (inactive)
Fc1ccc(COc2ccc(-c3nnco3)cc2)cc1 | 29% (inactive) | 60.4% (active) | 85.8% (active) | 67.9% (active) | 65.6% (active)
CCC(=O)Nc1ccc(C(=O)Nc2cccc(OC)c2)cc1 | 42.4% (inactive) | 39% (inactive) | 71.9% (active) | 69.1% (active) | 52.9% (active)
Cc1cc(N=Nc2ccc3ccccc3c2)ccc1O | 98.3% (active) | 98.9% (active) | 102% (active) | 85.7% (active) | 76.6% (active)
C=CCNC(=S)N1CCN(CCN=Cc2c(C)[nH]n(-c3ccc([N+](=O)[O-])cc3)c2=O)CC1 | 0.7% (inactive) | 21.1% (inactive) | 28% (inactive) | 56.6% (active) | 16.9% (inactive)

SMILES | inhibition [1] | inhibition [2] | inhibition [3] | inhibition (Caspase-3 (Homo sapiens)) | inhibition [4]
O=C(Nc1ccccc1)c1cc2ccccc2[nH]1 | -22.5% (inactive) | -15.9% (inactive) | 1.9% (inactive) | -4.8% (inactive) | 8.3% (inactive)
N/C(=N\OC(=O)CCC1CCCCC1)c1ccccn1 | 88.5% (active) | 88.3% (active) | 98.2% (active) | 90.7% (active) | 43.5% (inactive)
O=C(Nc1ccc(C2CC2(Cl)Cl)cc1)c1cccc([N+](=O)[O-])c1 (stereo not given) | 57.6% (active) | 60.1% (active) | 87.5% (active) | 36.1% (inactive) | 29.5% (inactive)
O=C(NCc1ccccn1)c1c(O)c2c([nH]c1=O)CCCC2 | -0.6% (inactive) | 0.3% (inactive) | -5.1% (inactive) | -3.9% (inactive) | -3.1% (inactive)
COc1ccc(Cc2nnc(SCC(=O)c3cccc([N+](=O)[O-])c3)n2C)cc1 | -3.9% (inactive) | 1.7% (inactive) | 6.9% (inactive) | 4.6% (inactive) | -2.3% (inactive)
COc1cccc(C(=O)Nc2nc3ccc(S(C)(=O)=O)cc3s2)c1 | 4.4% (inactive) | 86.4% (active) | 98.9% (active) | 89.2% (active) | 73.5% (active)
CCOc1ccc(C(=O)Nc2cccc(SC)c2)cc1 | -21.9% (inactive) | 80.1% (active) | 96.7% (active) | 76.3% (active) | 85.8% (active)
C/C(=N\NC(=O)c1ccc(C)cc1)C1C(=O)c2ccccc2C1=O | 92.6% (active) | 93.5% (active) | 100% (active) | 92.7% (active) | 94.1% (active)
CC(OC(=O)c1ccc2ccccc2n1)C(=O)c1ccccc1 (stereo not given) | 54.3% (active) | 50% (inactive) | 87.7% (active) | 75% (active) | 64.5% (active)
O=C(Nc1cccnc1Cl)c1cc(-c2ccccc2O)on1 | 8.6% (inactive) | 17.8% (inactive) | 16.2% (inactive) | 8% (inactive) | 1.6% (inactive)
O=C(Nc1ccccc1)Nc1ccccc1C(=O)NCc1ccco1 | 2.7% (inactive) | 60.7% (active) | 85.6% (active) | 63.9% (active) | 66.7% (active)
CN(CCO)c1ccc(/C=N/Nc2nncc3ccccc23)cc1 | 98.7% (active) | 99.7% (active) | 103% (active) | 98.7% (active) | 93.4% (active)
CCOC(=O)/C(C#N)=C/c1ccc(N2CCCCC2)cc1 | 25.6% (inactive) | 34.1% (inactive) | 65% (active) | 30.2% (inactive) | 10.6% (inactive)
COc1cccc(C(=O)Nc2ccc(NC(=O)c3ccco3)cn2)c1 | 53.1% (active) | 51% (active) | 82.4% (active) | 76.1% (active) | 62.4% (active)
CCOC(=O)c1cccc(NC(=O)c2ccc(F)cc2F)c1 | 54% (active) | 48.2% (inactive) | 75.9% (active) | 67.9% (active) | 59.7% (active)
Cc1cccc(Nc2nc(-c3ccccc3)cs2)n1 | -7.1% (inactive) | 91.5% (active) | 99.9% (active) | 67.1% (active) | 49.5% (inactive)
Oc1ccc(Br)cc1C=Nc1ccc2[nH]ncc2c1 | 5.1% (inactive) | 2.1% (inactive) | -2.2% (inactive) | -0.8% (inactive) | -3.9% (inactive)
O=C(Nc1ccc2c(c1)CCC2)c1cccc(S(=O)(=O)Nc2ccccc2Cl)c1 | 44% (inactive) | 40.3% (inactive) | 50.8% (active) | 13.2% (inactive) | 4.6% (inactive)
CSc1ccccc1NC(=O)c1cc(C2CC2)on1 | 34.7% (inactive) | 28.3% (inactive) | 62.8% (active) | 41.1% (inactive) | 40% (inactive)
Cc1nonc1C(=O)N/N=C/c1ccc(O)cc1 | 99.5% (active) | 101% (active) | 103% (active) | 99.4% (active) | 66.2% (active)
COc1cc(C#Cc2ccc3cc(CCCO)oc(=O)c3c2)cc(OC)c1 | 56.9% (active) | 72.2% (active) | 86.6% (active) | 42.7% (inactive) | 15.2% (inactive)
FC(F)(F)c1ccnc(Oc2ccc(C3=NCCS3)cc2)c1 | 36.3% (inactive) | 42.8% (inactive) | 53.1% (active) | 29.9% (inactive) | 17% (inactive)
CC(C)N(C(=O)Cn1cc(SCC(=O)N2CCCC2)c2ccccc21)C(C)C | -29.2% (inactive) | -18.1% (inactive) | -8.3% (inactive) | -6.3% (inactive) | -6.7% (inactive)
Oc1ccc(N=Nc2nccs2)c(O)c1 | 82.3% (active) | 80.3% (active) | 93.9% (active) | 90.8% (active) | 82.8% (active)
CN(CC(=O)Nc1ccc(Cl)cc1)C(=O)CNC(=O)c1ccc2ccccc2c1 | 15.1% (inactive) | 12.3% (inactive) | 66.3% (active) | 21.6% (inactive) | 1.1% (inactive)
